PubChem BioAssay (NCI)
Compounds without any hit were thinned out: in the full panel of roughly 83,000, 20% have a hit.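 The endpoint reported here, percent growth, reads 100 for growth as untreated, 0 for no net growth and -100 for all cells dead.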 Unmarked numbers belong to inactive results. Calls of active or inactive are those of the source. The calls were made as follows: active = growth percent below 10; inactive = the rest.

Columns and labels:
Assay in all cases: NCI-60 one-dose screen, 48 h (100 = growth as untreated, 0 = no growth, -100 = all killed)
NCI-H322M lung = conditions: 10 µM unless noted
HOP-62 NSCLC = conditions: 10 µM unless noted
NCI-H460 lung = conditions: 10 µM unless noted
HOP-92 NSCLC = conditions: 10 µM unless noted
NCI-H522 lung = conditions: 10 µM
A549/ATCC NSCLC = conditions: 10 µM unless noted
786-0 renal = conditions: 10 µM unless noted
NCI-H226 lung = conditions: 10 µM
COLO 205 colon = conditions: 10 µM unless noted

SMILES | growth (NCI-H322M lung) | growth (HOP-62 NSCLC) | growth (NCI-H460 lung) | growth (HOP-92 NSCLC) | growth (NCI-H522 lung) | growth (A549/ATCC NSCLC) | growth (786-0 renal) | growth (NCI-H226 lung) | growth (COLO 205 colon)
COC(=O)c1c2c(c(C)[n+]([O-])c1C)C(=O)C=C(NCc1ccc(Cl)cc1)C2=O | -7.11% (active) | 2.25% (active) | 0.382% (active) | -27.9% (active) | -15.1% (active) | -16.5% (active) | 7.94% (active) |  | 
Cc1nn(-c2ccccc2)c2nc3nc4c(c(N)c3c(-c3ccc(Cl)cc3)c12)CCC4 |  |  | 72.7% | 80.4% | 102% | 84.8% | 74% | 94.1% | 67%
Brc1ccc(SCN(CSc2ccc(Br)cc2)Cc2ccccc2)cc1 |  | 120% | 63.1% | 59.7% | 73% |  | 60.8% | 76.6% | 
Nc1nc(N)c(N=Nc2c(Br)cc(S(N)(=O)=O)cc2Br)c(N)n1 |  | 103% | 105% | 85% | 97.9% | 97.4% | 106% | 91.9% | 104%
CCCCC(CCCC)(S(=O)(=O)CC)S(=O)(=O)CC |  | 92.5% | 104% | 87.6% | 87.3% | 94.3% | 98.6% | 95.2% | 103%
COC(=O)c1c2c(c(C)[n+]([O-])c1C)C(=O)C=C(NCc1cccc(OC)c1)C2=O | -19.6% (active) | -15.1% (active) | -41.6% (active) | -43.6% (active) | -54.7% (active) | -52.1% (active) | -3.41% (active) |  | 
Cc1nc2cc(Nc3nc(N4CCCCC4)nc(N4CCOCC4)n3)ccc2n1Cc1ccccc1 |  | 44.5% | 4.87% (active) | -28.2% (active) | 37.9% | -0.889% (active) | 10.9% | 28.4% | 41%
C=CC(=O)N1CC2(CCC(n3nc(-c4ccc(Oc5ccccc5)cc4)c4c(N)ncnc43)CC2)C1 | 0.179% (active) | -2.62% (active) | -76.8% (active) | -66.4% (active) |  | -78.7% (active) | -87.7% (active) |  | -11.6% (active)
Cc1cccc2c(=O)c3c(sc12)c(NCCCN)nc1ccccc13 | 43.2% | 9.12% (active) | -52.7% (active) | 31.5% | 13.2% | 14.5% | 52.9% |  | 
O=C(N/N=C/c1ccc(F)cc1)c1[nH]c2ccc(I)cc2c1-c1ccccc1 | 34% | 38% | 1.78% (active) | 22.5% | 4.71% (active) | 32.4% | 28.3% |  | -40.1% (active)
CCOC(=O)C1=C(C)N2C(=NC3=C(CCCC/C3=C\c3ccccc3)C2c2ccccc2)S1 (centres undefined) | 92% | 117% | 99.1% | -2.46% (active) |  |  | 96.6% |  | 117%
NC(=O)c1cc(Cl)ccc1NC(=O)COc1ccccc1 | 46.7% | 46.7% | 29.6% |  | 44.2% | 52.8% | 60.1% |  | 25.4%
O=C1/C(=C/c2ccccc2F)CNC/C1=C\c1ccccc1F | 14.8% | -63.6% (active) | -29.7% (active) | 16.6% | -61.1% (active) | -11.1% (active) | -92.8% (active) |  | 
CC(=O)OC[C@]1(C)C=C2C(=O)[C@](C)(O)C3(CC3)C(C)=C2[C@H]1OC(C)=O | 98.5% | 53.7% | 95.1% | 122% | 71.1% | 100% | 87.8% |  | 
CCOC(=O)c1[nH]c2cc(Cl)ccc2c1[C@@H](C(=O)NC(C)(C)C)N(CC)C(=O)CCCCC#Cc1cccc2c1CN(C1CCC(=O)NC1=O)C2=O (some centres undefined) | 13.5% | 20.7% | 13.9% | 6.15% (active) | 44.2% | 20.7% | 13.5% |  | 
CN([N-]C(=O)CC(=O)[N-]N(C)C(=S)c1ccccc1)C(=S)c1ccccc1.[Cu+2] | -95.8% (active) | -98.6% (active) | -35.4% (active) |  | -93.4% (active) | -54.9% (active) | -72% (active) |  | -83.4% (active)
Cc1nn(CC(=O)O)c2c1C(=O)CC(C)(C)C2 | 115% | 91.1% | 107% | 95.5% | 96.7% | 102% | 89.8% |  | 117%
Cc1ccc(S(=O)(=O)N2CCc3ccc(O)c4c3C2Cc2cc(Cl)ccc2-4)cc1 (centres undefined) | 78.3% | 69.2% | 33.6% | 62.8% | 18.4% | 53.9% | 88.2% |  | 
O=C(NCc1ccco1)C1CCN(S(=O)(=O)c2ccc(Cl)cc2)CC1 | 108% | 92.6% | 63.1% |  | 68.7% | 74.9% | 82.9% |  | 101%
NS(=O)(=O)c1cc(Br)c2c(c1)S(=O)(=O)NCN2 | 119% | 113% | 112% | 93% | 102% | 101% | 106% |  | 114%
CON=C1C[C@]2(C[C@@H]3C[C@@H](C/C=C(\C)C[C@@H](C)/C=C/C=C4\CO[C@@H]5[C@H](O)C(C)=C[C@@H](C(=O)O3)[C@]45O)O2)O[C@H](/C(C)=C/C(C)C)[C@H]1C | 72.1% | 76.5% | 39.3% | 24.8% | 50.5% | 48.7% | 65.5% |  | 59.1%
O=C1Nc2ccc(Cl)cc2/C1=N/N=C(c1ccccc1)c1ccccc1 | 98.1% | 83.3% | 100% | 94.2% | 83.4% | 91.9% | 102% |  | 
